Assay results published in publication PMC7862700, “An all-to-all approach to the identification of sequence-specific readers for epigenetic DNA modifications on cytosine”.

Columns and labels:
Assay in all cases: DAPPL (digital affinity profiling via proximity ligation, sequencing); 10 mM Tris-HCl pH 7.5, 50 mM NaCl, 1 mM DTT, 4% glycerol, room temperature, 30 min; GST-TFs on glutathione beads, 16-mer random dsDNA library, 0.1% formaldehyde crosslink after washing; high values mean tight binding
FLI1 = target: T1, FLI1 (Homo sapiens, UniProt Q01543 1-452); conditions: protein: recombinant; tags: N-terminal GST; dsDNA, one strand shown
T1 sequence: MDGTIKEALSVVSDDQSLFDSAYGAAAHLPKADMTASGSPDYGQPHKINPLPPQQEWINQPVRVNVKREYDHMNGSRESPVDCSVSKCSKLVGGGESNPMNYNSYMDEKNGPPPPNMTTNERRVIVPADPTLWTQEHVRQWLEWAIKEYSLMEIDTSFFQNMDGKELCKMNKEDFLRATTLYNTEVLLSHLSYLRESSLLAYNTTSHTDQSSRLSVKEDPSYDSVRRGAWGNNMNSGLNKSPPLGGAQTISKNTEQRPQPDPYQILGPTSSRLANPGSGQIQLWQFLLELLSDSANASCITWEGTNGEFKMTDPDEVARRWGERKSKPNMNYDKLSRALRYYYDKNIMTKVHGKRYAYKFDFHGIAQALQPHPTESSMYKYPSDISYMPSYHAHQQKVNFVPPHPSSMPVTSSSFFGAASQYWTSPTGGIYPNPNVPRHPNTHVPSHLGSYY
In short: (§1)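 Human transcription factors fused to GST were expressed in yeast, captured on glutathione beads, given DNA barcodes and pooled with a GST-only negative control. Pools were incubated with 200 nmole of a 16-mer random double-stranded DNA library in Tris/NaCl/DTT/glycerol buffer at room temperature for 30 min. They were then washed, crosslinked with 0.1% formaldehyde, proximity-ligated (BsaI/T4 ligase, 1 h, 37 °C), PCR-amplified and sequenced on an Illumina NextSeq500. Binding signal is each 6-mer's read frequency for a factor divided by its frequency for the GST control.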

ELK1 = target: T2, ELK1 (Homo sapiens, UniProt P19419 1-428); conditions: protein: recombinant; tags: N-terminal GST; dsDNA, one strand shown
T2 sequence: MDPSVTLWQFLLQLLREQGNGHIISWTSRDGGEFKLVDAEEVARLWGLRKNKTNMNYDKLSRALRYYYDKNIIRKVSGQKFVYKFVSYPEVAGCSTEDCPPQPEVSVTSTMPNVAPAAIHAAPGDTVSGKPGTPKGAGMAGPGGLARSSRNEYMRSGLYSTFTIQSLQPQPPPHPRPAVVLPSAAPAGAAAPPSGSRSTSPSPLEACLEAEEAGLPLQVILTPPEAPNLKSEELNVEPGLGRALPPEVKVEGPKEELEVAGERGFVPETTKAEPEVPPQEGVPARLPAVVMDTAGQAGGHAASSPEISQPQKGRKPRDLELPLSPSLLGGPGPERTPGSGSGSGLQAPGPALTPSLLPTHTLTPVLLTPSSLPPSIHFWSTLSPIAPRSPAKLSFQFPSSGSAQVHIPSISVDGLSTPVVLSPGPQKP
In short: as §1

GABPA = target: T3, GABPA (Homo sapiens, UniProt Q06546 1-454); conditions: protein: recombinant; tags: N-terminal GST; dsDNA, one strand shown
T3 sequence: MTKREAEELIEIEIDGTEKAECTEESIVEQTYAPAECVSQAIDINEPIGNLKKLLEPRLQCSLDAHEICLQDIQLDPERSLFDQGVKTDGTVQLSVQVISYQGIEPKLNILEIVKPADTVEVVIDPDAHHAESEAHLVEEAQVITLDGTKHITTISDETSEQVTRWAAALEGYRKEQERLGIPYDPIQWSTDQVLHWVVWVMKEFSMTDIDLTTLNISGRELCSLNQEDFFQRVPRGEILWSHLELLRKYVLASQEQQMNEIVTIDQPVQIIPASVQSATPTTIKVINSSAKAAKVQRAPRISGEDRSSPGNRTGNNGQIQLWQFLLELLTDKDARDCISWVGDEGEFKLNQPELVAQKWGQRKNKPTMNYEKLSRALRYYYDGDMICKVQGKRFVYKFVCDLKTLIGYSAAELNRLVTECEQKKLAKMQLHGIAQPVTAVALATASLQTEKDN
In short: as §1

ERG = target: T4, ERG (Homo sapiens, UniProt P11308 1-479); conditions: protein: recombinant; tags: N-terminal GST; dsDNA, one strand shown
T4 sequence: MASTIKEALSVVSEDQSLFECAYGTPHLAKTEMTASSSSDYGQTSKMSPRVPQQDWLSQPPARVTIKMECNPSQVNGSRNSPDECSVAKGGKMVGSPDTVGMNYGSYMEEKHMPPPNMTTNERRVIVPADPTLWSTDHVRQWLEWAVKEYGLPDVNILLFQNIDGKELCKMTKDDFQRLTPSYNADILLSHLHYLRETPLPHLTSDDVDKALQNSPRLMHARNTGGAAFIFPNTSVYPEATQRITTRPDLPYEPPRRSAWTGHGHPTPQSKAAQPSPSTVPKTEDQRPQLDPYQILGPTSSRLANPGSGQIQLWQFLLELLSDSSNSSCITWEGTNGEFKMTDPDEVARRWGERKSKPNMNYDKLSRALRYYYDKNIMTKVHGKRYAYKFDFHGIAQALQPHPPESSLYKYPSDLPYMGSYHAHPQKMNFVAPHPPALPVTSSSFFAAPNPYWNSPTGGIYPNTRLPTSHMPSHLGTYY
In short: as §1

ELF1 = ELF1 (Homo sapiens, UniProt P32519 1-619); conditions: protein: recombinant; tags: N-terminal GST; dsDNA, one strand shown
Sequence of ELF1 (P32519 whole entry): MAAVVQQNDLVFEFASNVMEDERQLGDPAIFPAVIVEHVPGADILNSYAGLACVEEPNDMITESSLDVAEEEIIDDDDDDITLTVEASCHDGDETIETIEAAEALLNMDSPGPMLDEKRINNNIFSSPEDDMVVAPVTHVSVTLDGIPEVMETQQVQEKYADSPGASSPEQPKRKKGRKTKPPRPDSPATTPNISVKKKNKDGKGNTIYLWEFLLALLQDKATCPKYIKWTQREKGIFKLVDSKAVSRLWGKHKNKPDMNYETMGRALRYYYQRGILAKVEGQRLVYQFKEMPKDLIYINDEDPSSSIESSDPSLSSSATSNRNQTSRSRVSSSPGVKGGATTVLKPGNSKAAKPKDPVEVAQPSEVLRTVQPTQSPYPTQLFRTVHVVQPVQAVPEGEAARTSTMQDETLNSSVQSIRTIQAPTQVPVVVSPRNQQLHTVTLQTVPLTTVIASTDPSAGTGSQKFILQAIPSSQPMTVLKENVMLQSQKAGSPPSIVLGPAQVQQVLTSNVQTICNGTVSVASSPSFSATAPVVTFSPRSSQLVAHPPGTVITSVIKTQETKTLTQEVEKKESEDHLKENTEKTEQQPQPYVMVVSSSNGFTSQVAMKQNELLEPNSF
In short: as §1

EHF = target: T5, EHF (Homo sapiens, UniProt Q9NZC4 1-300); conditions: protein: recombinant; tags: N-terminal GST; dsDNA, one strand shown
T5 sequence: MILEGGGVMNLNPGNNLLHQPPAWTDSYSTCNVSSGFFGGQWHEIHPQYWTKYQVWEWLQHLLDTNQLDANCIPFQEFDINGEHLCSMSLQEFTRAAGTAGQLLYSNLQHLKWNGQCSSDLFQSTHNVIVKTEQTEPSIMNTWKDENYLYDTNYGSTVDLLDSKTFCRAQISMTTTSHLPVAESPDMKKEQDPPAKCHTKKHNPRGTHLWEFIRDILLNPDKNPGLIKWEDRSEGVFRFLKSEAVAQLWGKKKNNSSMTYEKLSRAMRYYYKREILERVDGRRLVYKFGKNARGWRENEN
In short: as §1

SPI1 = SPI1 (Homo sapiens, UniProt P17947 1-270); conditions: protein: recombinant; tags: N-terminal GST; dsDNA, one strand shown
In short: as §1

SPIB = SPIB (Homo sapiens, UniProt Q01892 1-262); conditions: protein: recombinant; tags: N-terminal GST; dsDNA, one strand shown
Sequence of SPIB (Q01892 whole entry): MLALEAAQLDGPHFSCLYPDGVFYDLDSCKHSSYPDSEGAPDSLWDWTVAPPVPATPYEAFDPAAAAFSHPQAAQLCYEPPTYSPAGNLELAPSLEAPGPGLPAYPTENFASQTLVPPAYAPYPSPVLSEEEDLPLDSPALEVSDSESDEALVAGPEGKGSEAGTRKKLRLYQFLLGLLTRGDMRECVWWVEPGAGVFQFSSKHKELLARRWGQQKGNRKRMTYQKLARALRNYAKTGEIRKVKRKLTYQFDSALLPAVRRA
In short: as §1

ELK3 = target: T6, ELK3 (Homo sapiens, UniProt P41970 1-407); conditions: protein: recombinant; tags: N-terminal GST; dsDNA, one strand shown
T6 sequence: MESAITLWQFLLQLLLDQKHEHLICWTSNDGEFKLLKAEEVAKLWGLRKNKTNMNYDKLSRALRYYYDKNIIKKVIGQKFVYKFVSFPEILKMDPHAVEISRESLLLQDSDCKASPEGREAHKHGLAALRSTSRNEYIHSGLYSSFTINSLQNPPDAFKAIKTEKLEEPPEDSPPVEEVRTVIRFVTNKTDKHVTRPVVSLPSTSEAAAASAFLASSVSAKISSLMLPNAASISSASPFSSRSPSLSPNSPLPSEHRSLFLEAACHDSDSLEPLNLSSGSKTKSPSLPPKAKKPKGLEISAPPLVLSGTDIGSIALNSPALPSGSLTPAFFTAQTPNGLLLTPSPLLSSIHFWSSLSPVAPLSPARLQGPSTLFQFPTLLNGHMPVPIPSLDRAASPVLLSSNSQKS
In short: as §1

FEV = target: T7, FEV (Homo sapiens, UniProt Q99581 1-238); conditions: protein: recombinant; tags: N-terminal GST; dsDNA, one strand shown
T7 sequence: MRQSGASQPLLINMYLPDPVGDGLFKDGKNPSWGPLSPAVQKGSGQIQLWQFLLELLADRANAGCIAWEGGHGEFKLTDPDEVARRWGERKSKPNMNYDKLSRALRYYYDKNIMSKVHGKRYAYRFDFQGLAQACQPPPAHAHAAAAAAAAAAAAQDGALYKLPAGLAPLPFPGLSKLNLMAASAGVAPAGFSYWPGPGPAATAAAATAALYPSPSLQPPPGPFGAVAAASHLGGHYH
In short: as §1

ETV5 = ETV5 (Homo sapiens, UniProt P41161 1-510); conditions: protein: recombinant; tags: N-terminal GST; dsDNA, one strand shown
Sequence of ETV5 (P41161 whole entry): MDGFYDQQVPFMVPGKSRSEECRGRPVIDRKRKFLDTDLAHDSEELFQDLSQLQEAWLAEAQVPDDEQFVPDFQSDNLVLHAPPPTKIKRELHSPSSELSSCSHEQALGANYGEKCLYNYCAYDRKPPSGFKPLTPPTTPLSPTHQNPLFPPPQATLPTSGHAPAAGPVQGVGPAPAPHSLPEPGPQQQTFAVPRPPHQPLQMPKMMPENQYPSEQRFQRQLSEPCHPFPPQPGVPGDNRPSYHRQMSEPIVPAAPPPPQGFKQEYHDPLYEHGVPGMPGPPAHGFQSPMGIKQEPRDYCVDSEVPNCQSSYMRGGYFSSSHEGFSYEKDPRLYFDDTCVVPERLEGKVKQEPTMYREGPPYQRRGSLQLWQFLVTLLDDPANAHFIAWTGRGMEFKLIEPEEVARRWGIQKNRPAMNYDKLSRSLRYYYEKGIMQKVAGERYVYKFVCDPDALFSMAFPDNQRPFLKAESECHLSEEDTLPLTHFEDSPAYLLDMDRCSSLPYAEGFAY
In short: as §1

HSF1 = HSF1 (Homo sapiens, UniProt Q00613 1-529); conditions: protein: recombinant; tags: N-terminal GST; chain copies: 3; dsDNA, one strand shown
Sequence of HSF1 (Q00613 whole entry): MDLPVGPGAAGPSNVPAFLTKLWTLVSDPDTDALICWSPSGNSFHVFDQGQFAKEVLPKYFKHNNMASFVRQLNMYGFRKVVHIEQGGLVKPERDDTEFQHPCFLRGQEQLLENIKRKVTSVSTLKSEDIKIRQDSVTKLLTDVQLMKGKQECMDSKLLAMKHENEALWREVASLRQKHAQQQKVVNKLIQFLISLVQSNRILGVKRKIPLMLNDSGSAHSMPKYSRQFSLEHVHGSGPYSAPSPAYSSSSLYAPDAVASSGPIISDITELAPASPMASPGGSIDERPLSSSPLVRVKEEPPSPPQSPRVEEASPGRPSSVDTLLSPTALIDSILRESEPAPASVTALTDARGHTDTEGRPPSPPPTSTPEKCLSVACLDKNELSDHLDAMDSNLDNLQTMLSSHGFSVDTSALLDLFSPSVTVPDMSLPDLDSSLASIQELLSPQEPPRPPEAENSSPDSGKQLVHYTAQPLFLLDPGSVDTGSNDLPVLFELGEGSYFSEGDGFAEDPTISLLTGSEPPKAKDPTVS
In short: as §1

SPIC = target: T8, SPIC (Homo sapiens, UniProt Q8N5J4 1-248); conditions: protein: recombinant; tags: N-terminal GST; dsDNA, one strand shown
T8 sequence: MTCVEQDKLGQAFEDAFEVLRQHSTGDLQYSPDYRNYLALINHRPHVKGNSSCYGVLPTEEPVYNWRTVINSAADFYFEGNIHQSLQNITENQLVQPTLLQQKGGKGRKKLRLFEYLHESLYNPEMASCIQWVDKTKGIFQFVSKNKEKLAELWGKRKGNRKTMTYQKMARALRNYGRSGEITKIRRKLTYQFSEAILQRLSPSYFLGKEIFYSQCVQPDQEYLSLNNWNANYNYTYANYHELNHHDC
In short: as §1

ELF4 = ELF4 (Homo sapiens, UniProt Q99607 1-663); conditions: protein: recombinant; tags: N-terminal GST; dsDNA, one strand shown
Sequence of ELF4 (Q99607 whole entry): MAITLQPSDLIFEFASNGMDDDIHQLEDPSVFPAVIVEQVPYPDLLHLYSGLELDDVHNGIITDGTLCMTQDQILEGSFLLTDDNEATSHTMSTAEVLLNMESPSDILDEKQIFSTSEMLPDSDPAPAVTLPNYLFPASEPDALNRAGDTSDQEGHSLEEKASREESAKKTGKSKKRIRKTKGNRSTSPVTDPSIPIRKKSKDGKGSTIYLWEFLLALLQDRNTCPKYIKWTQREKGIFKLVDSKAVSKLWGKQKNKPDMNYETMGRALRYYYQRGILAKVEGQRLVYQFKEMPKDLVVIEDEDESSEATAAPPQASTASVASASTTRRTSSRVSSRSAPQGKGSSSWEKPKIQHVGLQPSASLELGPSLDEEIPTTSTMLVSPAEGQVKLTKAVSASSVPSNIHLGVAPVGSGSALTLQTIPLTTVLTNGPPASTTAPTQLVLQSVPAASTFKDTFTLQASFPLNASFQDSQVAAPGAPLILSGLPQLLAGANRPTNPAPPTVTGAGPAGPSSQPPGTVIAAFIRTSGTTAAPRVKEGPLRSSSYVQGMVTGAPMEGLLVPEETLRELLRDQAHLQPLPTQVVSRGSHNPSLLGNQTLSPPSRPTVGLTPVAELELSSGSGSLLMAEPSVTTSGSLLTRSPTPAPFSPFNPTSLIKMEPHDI
In short: as §1

ELK4 = target: T9, ELK4 (Homo sapiens, UniProt P28324-2 1-405); conditions: protein: recombinant; tags: N-terminal GST; dsDNA, one strand shown
T9 sequence: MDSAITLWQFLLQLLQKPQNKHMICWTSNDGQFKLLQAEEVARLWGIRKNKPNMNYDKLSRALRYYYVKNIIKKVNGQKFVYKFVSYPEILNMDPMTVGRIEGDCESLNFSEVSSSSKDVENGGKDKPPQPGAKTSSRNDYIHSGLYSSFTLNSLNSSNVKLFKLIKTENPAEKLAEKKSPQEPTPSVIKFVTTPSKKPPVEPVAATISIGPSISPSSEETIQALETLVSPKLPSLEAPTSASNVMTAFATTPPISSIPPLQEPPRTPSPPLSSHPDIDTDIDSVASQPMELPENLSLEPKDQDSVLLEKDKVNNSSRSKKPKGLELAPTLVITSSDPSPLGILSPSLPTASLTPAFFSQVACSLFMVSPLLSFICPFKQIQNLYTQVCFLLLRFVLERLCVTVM
In short: as §1

ETV2 = target: T10, ETV2 (Homo sapiens, UniProt O00321 1-342); conditions: protein: recombinant; tags: N-terminal GST; dsDNA, one strand shown
T10 sequence: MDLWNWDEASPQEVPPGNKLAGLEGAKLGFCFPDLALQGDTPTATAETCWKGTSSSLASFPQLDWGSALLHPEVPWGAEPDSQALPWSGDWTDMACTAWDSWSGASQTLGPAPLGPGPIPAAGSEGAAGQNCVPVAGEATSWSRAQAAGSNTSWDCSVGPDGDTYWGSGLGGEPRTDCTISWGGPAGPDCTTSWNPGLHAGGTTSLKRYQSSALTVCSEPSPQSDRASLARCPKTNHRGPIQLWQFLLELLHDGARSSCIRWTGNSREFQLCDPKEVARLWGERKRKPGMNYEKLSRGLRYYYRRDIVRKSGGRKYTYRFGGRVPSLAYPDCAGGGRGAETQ
In short: as §1

ELF3 = target: T11, ELF3 (Homo sapiens, UniProt P78545 1-371); conditions: protein: recombinant; tags: N-terminal GST; dsDNA, one strand shown
T11 sequence: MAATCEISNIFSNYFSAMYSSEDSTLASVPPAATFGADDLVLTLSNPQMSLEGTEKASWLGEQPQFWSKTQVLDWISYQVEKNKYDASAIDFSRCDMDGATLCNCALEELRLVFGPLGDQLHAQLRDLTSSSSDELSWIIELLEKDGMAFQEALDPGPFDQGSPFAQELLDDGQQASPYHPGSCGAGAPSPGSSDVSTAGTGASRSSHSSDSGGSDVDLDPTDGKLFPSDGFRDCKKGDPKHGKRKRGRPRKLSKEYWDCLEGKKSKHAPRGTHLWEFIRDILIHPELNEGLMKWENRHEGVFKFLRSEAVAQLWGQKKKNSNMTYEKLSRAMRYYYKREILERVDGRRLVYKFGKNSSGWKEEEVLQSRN
In short: as §1

CRX = CRX (Homo sapiens, UniProt O43186 1-299); conditions: protein: recombinant; tags: N-terminal GST; dsDNA, one strand shown
Sequence of CRX (O43186 whole entry): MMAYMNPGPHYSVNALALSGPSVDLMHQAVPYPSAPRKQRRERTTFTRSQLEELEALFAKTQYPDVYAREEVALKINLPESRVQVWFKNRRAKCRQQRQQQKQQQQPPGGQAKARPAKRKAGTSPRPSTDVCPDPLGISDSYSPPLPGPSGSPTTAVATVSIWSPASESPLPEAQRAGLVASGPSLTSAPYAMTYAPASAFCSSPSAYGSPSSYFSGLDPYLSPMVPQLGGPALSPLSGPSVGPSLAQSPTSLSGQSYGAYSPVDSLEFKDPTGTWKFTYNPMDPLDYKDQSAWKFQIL
In short: as §1

ETV1 = ETV1 (Homo sapiens, UniProt P50549 1-477); conditions: protein: recombinant; tags: N-terminal GST; dsDNA, one strand shown
Sequence of ETV1 (P50549 whole entry): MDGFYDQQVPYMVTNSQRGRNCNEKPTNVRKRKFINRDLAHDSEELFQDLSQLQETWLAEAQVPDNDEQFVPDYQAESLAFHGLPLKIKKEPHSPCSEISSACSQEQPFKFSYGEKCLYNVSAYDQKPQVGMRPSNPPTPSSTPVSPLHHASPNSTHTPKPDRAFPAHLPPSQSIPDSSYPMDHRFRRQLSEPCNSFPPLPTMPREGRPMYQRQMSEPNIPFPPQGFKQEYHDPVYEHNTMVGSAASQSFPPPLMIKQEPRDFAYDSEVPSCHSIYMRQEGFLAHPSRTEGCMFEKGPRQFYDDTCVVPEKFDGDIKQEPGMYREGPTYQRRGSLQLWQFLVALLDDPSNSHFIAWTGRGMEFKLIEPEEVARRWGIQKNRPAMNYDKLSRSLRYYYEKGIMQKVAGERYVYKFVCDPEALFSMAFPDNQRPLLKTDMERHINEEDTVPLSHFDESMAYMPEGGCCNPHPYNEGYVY
In short: as §1

TCCCAC
binding signal (FLI1): 1.31 fold enrichment (6-mer frequency, TF over GST control)
binding signal (ELK1): 1.42 fold enrichment (6-mer frequency, TF over GST control)
binding signal (GABPA): 1.36 fold enrichment (6-mer frequency, TF over GST control)
binding signal (ERG): 1.37 fold enrichment (6-mer frequency, TF over GST control)
binding signal (ELF1): 1.47 fold enrichment (6-mer frequency, TF over GST control)
binding signal (EHF): 1.38 fold enrichment (6-mer frequency, TF over GST control)
binding signal (SPI1): 1.34 fold enrichment (6-mer frequency, TF over GST control)
binding signal (SPIB): 1.26 fold enrichment (6-mer frequency, TF over GST control)
binding signal (ELK3): 1.27 fold enrichment (6-mer frequency, TF over GST control)
binding signal (FEV): 1.38 fold enrichment (6-mer frequency, TF over GST control)
binding signal (ETV5): 1.37 fold enrichment (6-mer frequency, TF over GST control)
binding signal (HSF1): 1.17 fold enrichment (6-mer frequency, TF over GST control)
binding signal (SPIC): 1.17 fold enrichment (6-mer frequency, TF over GST control)
binding signal (ELF4): 1.34 fold enrichment (6-mer frequency, TF over GST control)
binding signal (ELK4): 1.34 fold enrichment (6-mer frequency, TF over GST control)
binding signal (ETV2): 1.12 fold enrichment (6-mer frequency, TF over GST control)
binding signal (ELF3): 1.46 fold enrichment (6-mer frequency, TF over GST control)
binding signal (CRX): 1.34 fold enrichment (6-mer frequency, TF over GST control)
binding signal (ETV1): 1.34 fold enrichment (6-mer frequency, TF over GST control)
